The values that follow come from the supplement of paper PMC8285479.

Structures can show the parent of a compound that is named as a salt. ± gives the standard deviation of the averaged measurements. The full ranking holds about 1,900 compounds; the median of “normalised cell viability (NPI; 0 = phenylarsine oxide control, 1 = DMSO control)” is about 1, and the lowest 2% start at about 0.039. The sample as a whole holds a higher share of the lowest values than the screen did.

This assay has as its system NCI-H1944. Briefly: normalised cell viability (NPI; 0 = phenylarsine oxide control, 1 = DMSO control) (fraction of DMSO control); NCI-H1944 is a non-small cell lung cancer line; higher = more viable cells (less compound toxicity). Particulars: 6 days.
Where [1] appears, read: glucocorticoid arm: hydrocortisone 2.75 uM co-treatment, compound 1 µM.
The mark [2] stands for this setting: glucocorticoid arm: hydrocortisone 2.75 uM co-treatment, compound 5 µM.
[3] abbreviates: glucocorticoid arm: hydrocortisone 2.75 uM pre-treated 2 days and continued, compound 1 µM.
Where [4] appears, read: glucocorticoid arm: hydrocortisone 2.75 uM pre-treated 2 days and continued, compound 5 µM.
The mark [5] stands for this setting: glucocorticoid arm: vehicle, compound 1 µM.
Setting [6] is: glucocorticoid arm: vehicle, compound 5 µM.
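Note: CTB read-out in 384-well plates, triplicate wells, NPI normalised per plate against 1 µM phenylarsine oxide (0) and 0.1% DMSO (1) controls.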

Turning to `CNCc1ccc(-c2[nH]c3cc(F)cc4c3c2CCNC4=O)cc1`, the normalised cell viability was found to be 0.982 ± 0.0036 under setting [1]; 1 ± 0.071 under setting [2]; 0.968 ± 0.0095 under setting [3]; 1.01 ± 0.022 under setting [4]; 0.989 ± 0.013 under setting [5]; 0.948 ± 0.022 under setting [6].
`CCCCc1nc2cc(/C=C/C(=O)NO)ccc2n1CCN(CC)CC` [Pracinostat (SB939)]: the normalised cell viability came to 0.9753 ± 0.004 under setting [1]; 0.00959 ± 0.0058 under setting [2]; 1 ± 0.0095 under setting [3]; 0.0658 ± 0.0071 under setting [4]; 0.686 ± 0.077 under setting [5]; 0.000852 ± 0.0004 under setting [6].
Take `Nc1ncnc2c1c(-c1cccc(OCc3ccccc3)c1)cn2C1CC(CN2CCC2)C1` (centres undefined): the normalised cell viability was found to be 0.457 ± 0.025 under setting [1]; 0.366 ± 0.021 under setting [2]; 0.596 ± 0.0046 under setting [3]; 0.436 ± 0.062 under setting [4]; 0.939 ± 0.013 under setting [5]; 0.776 ± 0.039 under setting [6].
For `O=C(NCCO)c1ccc2c(c1)nc(Nc1cccc(Cl)c1)c1ccncc12` [CK2 Inhibitor 2], the normalised cell viability reads like this: under setting [1], 1.02 ± 0.022; under setting [2], 0.854 ± 0.028; under setting [3], 1.03 ± 0.015; under setting [4], 1.07 ± 0.021; under setting [5], 1.001 ± 0.0081; under setting [6], 0.567 ± 0.033.
With `CC(=O)[C@]1(O)Cc2c(O)c3c(c(O)c2[C@@H](O[C@H]2C[C@H](N)[C@H](O)[C@H](C)O2)C1)C(=O)c1ccccc1C3=O` [Idarubicin hydrochloride], the normalised cell viability reads like this: under setting [1], 0.00497 ± 0.00094; under setting [2], 0.0017 ± 0.0005; under setting [3], 0.00532 ± 0.0009; under setting [4], 0.024 ± 0.0063; under setting [5], 0.00471 ± 0.00071; under setting [6], 0.00231 ± 0.00037.
As to `COc1cccc2c1C(=O)c1c(O)c3c(c(O)c1C2=O)C[C@@](O)(C(=O)CO)C[C@@H]3O[C@H]1C[C@H](N)[C@H](O)[C@H](C)O1` [Doxorubicin hydrochloride; 4'-Epiadriamycin; Doxorubicin HCl], the normalised cell viability is, setting by setting: under setting [1], 0.454 ± 0.36; under setting [2], 0.288 ± 0.3; under setting [3], 0.754 ± 0.26; under setting [4], 0.484 ± 0.48; under setting [5], 0.178 ± 0.17; under setting [6], 0.129 ± 0.14.
As for `CCCCC(=O)OCC(=O)[C@]1(O)Cc2c(O)c3c(c(O)c2[C@@H](O[C@H]2C[C@H](NC(=O)C(F)(F)F)[C@H](O)[C@H](C)O2)C1)C(=O)c1c(OC)cccc1C3=O` [Valrubicin], the normalised cell viability came to 0.665 ± 0.04 under setting [1]; 0.868 ± 0.016 under setting [2]; 0.973 ± 0.016 under setting [3]; 0.982 ± 0.017 under setting [4]; 0.228 ± 0.017 under setting [5]; 0.374 ± 0.0045 under setting [6].
With `COc1cccc2c1C(=O)c1c(O)c3c(c(O)c1C2=O)C[C@@](O)(C(C)=O)C[C@@H]3O[C@H]1C[C@H](N)[C@H](O)[C@H](C)O1` [Daunorubicin hydrochloride; Daunorubicin HCl], the normalised cell viability by setting is: under setting [1], 0.0398 ± 0.0066; under setting [2], 1.05 ± 0.011; under setting [3], 0.587 ± 0.027; under setting [4], 1.013 ± 0.0058; under setting [5], 0.0031 ± 0.0017; under setting [6], 1.007 ± 0.0058.
In the case of `CC(=O)[C@]1(O)Cc2c(O)c3c(c(O)c2[C@@H](O[C@H]2C[C@H](N)[C@H](O)[C@H](C)O2)C1)C(=O)c1ccccc1C3=O` [Idarubicin hydrochloride; Idarubicin; 4-DMD HCl], the normalised cell viability under setting [1] was 0.0183 ± 0.0037; the normalised cell viability under setting [2] stood at 1.06 ± 0.026; the normalised cell viability under setting [3] came to 0.0494 ± 0.0094; the normalised cell viability under setting [4] was 1.033 ± 0.0058; the normalised cell viability under setting [5] turned out to be 0.00163 ± 0.00068; the normalised cell viability under setting [6] was found to be 1.006 ± 0.0075.
As for `NC(CCCP(=O)(O)O)C(=O)O` (racemic) [(±)-2-Amino-5-phosphonopentanoic acid], the normalised cell viability under setting [1] came out at 0.987 ± 0.0072; the normalised cell viability under setting [2] came out at 0.9967 ± 0.0031; the normalised cell viability under setting [3] is 0.9907 ± 0.0083; the normalised cell viability under setting [4] was determined as 0.993 ± 0.0028; the normalised cell viability under setting [5] turned out to be 0.98 ± 0.0056; the normalised cell viability under setting [6] came to 0.9857 ± 0.0098.
Consider `N[C@@H](CCC(=O)N[C@@H](CSN=O)C(=O)NCC(=O)O)C(=O)O` [S-Nitrosoglutathione], for which the normalised cell viability reads like this: under setting [1], 1.003 ± 0.0058; under setting [2], 1.02 ± 0.025; under setting [3], 1.02; under setting [4], 1.04 ± 0.064; under setting [5], 0.9933 ± 0.0035; under setting [6], 1 ± 0.014.
In the case of `c1ccc2c(c1)CC(N1CCN(c3cccc4c3OCCO4)CC1)C2`, the normalised cell viability reads like this: under setting [1], 0.988 ± 0.019; under setting [2], 0.9857 ± 0.0084; under setting [3], 0.995 ± 0.015; under setting [4], 1.03 ± 0.081; under setting [5], 1.003 ± 0.0058; under setting [6], 1.02 ± 0.011.
With `Nc1nccc2c1ncn2[C@@H]1O[C@H](CO)[C@@H](O)[C@H]1O` [3-deazaadenosine], the normalised cell viability reads like this: under setting [1], 0.989 ± 0.0099; under setting [2], 0.973 ± 0.025; under setting [3], 0.996 ± 0.012; under setting [4], 0.981 ± 0.011; under setting [5], 0.9687 ± 0.0035; under setting [6], 0.968 ± 0.0062.
As for `O=C(c1ccc(Nc2nccc(-c3cc4ccccc4s3)n2)cc1)N1CCC(N2CCCC2)CC1` [IKK-16 (IKK Inhibitor VII)], the normalised cell viability came out at 0.901 ± 0.0072 under setting [1]; 0.626 ± 0.03 under setting [2]; 0.913 ± 0.015 under setting [3]; 0.837 ± 0.021 under setting [4]; 0.9453 ± 0.0065 under setting [5]; 0.0503 ± 0.008 under setting [6].
As for `CNCC[C@H](Oc1cccc2ccccc12)c1cccs1` [Duloxetine HCl], the normalised cell viability was 0.9993 ± 0.0011 under setting [1]; 0.9847 ± 0.0032 under setting [2]; 1.01 ± 0.018 under setting [3]; 0.98 ± 0.015 under setting [4]; 0.999 ± 0.0095 under setting [5]; 0.9923 ± 0.0083 under setting [6].
Turning to `C[n+]1cc2c3c(ccc2c2ccc4cc5c(cc4c21)OCO5)OCO3` [Sanguinarine chloride], the normalised cell viability runs as follows: under setting [1], 1.04 ± 0.011; under setting [2], -0.0014 ± 0.001; under setting [3], 0.903 ± 0.2; under setting [4], -0.00109 ± 0.00052; under setting [5], 0.983 ± 0.037; under setting [6], -0.000203 ± 0.00043.
As for `Cc1ccccc1CNc1ncnc2c1ncn2[C@@H]1O[C@H](CO)[C@@H](O)[C@H]1O` [Metrifudil], the normalised cell viability by setting is: under setting [1], 1.01 ± 0.011; under setting [2], 1.03 ± 0.017; under setting [3], 1.02; under setting [4], 1.04 ± 0.071; under setting [5], 0.996 ± 0.004; under setting [6], 1.001 ± 0.0085.
For `O=C(O)C1CCNCC1` [Isonipecotic acid], the normalised cell viability amounted to 1.003 ± 0.0058 under setting [1]; 1.02 ± 0.017 under setting [2]; 1.01 ± 0.018 under setting [3]; 1.04 ± 0.07 under setting [4]; 0.9937 ± 0.0015 under setting [5]; 1.001 ± 0.0078 under setting [6].
In the case of `Cc1ccccc1/C=C/C1=NCCN1` [Metrazoline oxalate], the normalised cell viability amounted to 0.9993 ± 0.0011 under setting [1]; 1.002 ± 0.0072 under setting [2]; 1.01 under setting [3]; 0.987 ± 0.017 under setting [4]; 0.995 ± 0.007 under setting [5]; 1.002 ± 0.0076 under setting [6].
As for `CN(N=O)C(=O)N[C@@H]1[C@@H](O)[C@H](O)[C@@H](CO)O[C@@H]1O` [Streptozocin], the normalised cell viability under setting [1] was 1 ± 0.014; the normalised cell viability under setting [2] was 1.03 ± 0.015; the normalised cell viability under setting [3] came out at 1.001 ± 0.0081; the normalised cell viability under setting [4] was 1.04 ± 0.01; the normalised cell viability under setting [5] is 0.9943 ± 0.0051; the normalised cell viability under setting [6] turned out to be 1.
Regarding `COCC(=O)O[C@]1(CCN(C)CCCc2nc3ccccc3[nH]2)CCc2cc(F)ccc2[C@@H]1C(C)C` [Mibefradil dihydrochloride], the normalised cell viability reads like this: under setting [1], 0.977 ± 0.011; under setting [2], 0.0303 ± 0.012; under setting [3], 1 ± 0.015; under setting [4], 0.827 ± 0.24; under setting [5], 0.9887 ± 0.0031; under setting [6], 0.00844 ± 0.014.
As for `CC(C)[C@H]1c2ccc(F)cc2CC[C@@]1(CCN(C)CCCc1nc2ccccc2[nH]1)OC(=O)C1CC1`, the normalised cell viability under setting [1] was 0.9943 ± 0.0051; the normalised cell viability under setting [2] was -0.000718 ± 0.00075; the normalised cell viability under setting [3] was 1.013 ± 0.0058; the normalised cell viability under setting [4] amounted to 1.08 ± 0.035; the normalised cell viability under setting [5] was determined as 0.989 ± 0.0095; the normalised cell viability under setting [6] was -6.33e-05 ± 0.0017.
Take `CCOc1ccc(Cc2cc([C@@H]3O[C@H](CO)[C@@H](O)[C@H](O)[C@H]3O)ccc2Cl)cc1` [Dapagliflozin]: the normalised cell viability by setting is: under setting [1], 1.01 ± 0.016; under setting [2], 1.02 ± 0.026; under setting [3], 1.02 ± 0.015; under setting [4], 1.04 ± 0.017; under setting [5], 1.001 ± 0.0081; under setting [6], 1 ± 0.011.
As to `CNC(=O)[C@H]1O[C@@H](n2cnc3c(N)ncnc32)[C@H](O)[C@@H]1O` [5'-N-Methyl carboxamidoadenosine], the normalised cell viability is, setting by setting: under setting [1], 0.982 ± 0.02; under setting [2], 0.972 ± 0.015; under setting [3], 0.988 ± 0.013; under setting [4], 0.961 ± 0.0028; under setting [5], 0.9893 ± 0.0078; under setting [6], 0.976 ± 0.0053.
